Results from PubChem BioAssay (NCI).
The panel holds about 83,000 compounds, 20% with a hit somewhere; the sample as a whole holds those more often.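 48-hour exposure, single concentration, 96-well plates; percent growth endpoint where 0 means no net growth. Active: below 10.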 The source made the active and inactive calls.

Legend:
Assay in all cases: NCI-60 one-dose screen, 48 h (100 = growth as untreated, 0 = no growth, -100 = all killed)
Conditions in all cases: 10 µM unless noted
SK-MEL-2 melanoma = test system: SK-MEL-2 melanoma
EKVX NSCLC = test system: EKVX NSCLC
SN12C renal = test system: SN12C renal
UO-31 renal = test system: UO-31 renal
ACHN renal = test system: ACHN renal
CAKI-1 renal = test system: CAKI-1 renal
A498 renal = test system: A498 renal
CCRF-CEM leukemia = test system: CCRF-CEM leukemia
MOLT-4 leukemia = test system: MOLT-4 leukemia
SR leukemia = test system: SR leukemia
RPMI-8226 leukemia = test system: RPMI-8226 leukemia
OVCAR-8 ovarian = test system: OVCAR-8 ovarian
OVCAR-5 ovarian = test system: OVCAR-5 ovarian
OVCAR-4 ovarian = test system: OVCAR-4 ovarian
SK-OV-3 ovarian = test system: SK-OV-3 ovarian
IGROV1 ovarian = test system: IGROV1 ovarian
OVCAR-3 ovarian = test system: OVCAR-3 ovarian
HS 578T breast = test system: HS 578T breast
NCI/ADR-RES ovarian = test system: NCI/ADR-RES ovarian
TK-10 renal = test system: TK-10 renal

Measured: growth

OCCNCCNc1c2ccccc2nc2ccccc12
inactive: SK-MEL-2 melanoma 68.5% | EKVX NSCLC 109% | SN12C renal 52.2% | UO-31 renal 65.4% | ACHN renal 65.3% | CAKI-1 renal 94.9% | A498 renal 83% | CCRF-CEM leukemia 65.4% | MOLT-4 leukemia 16.7% | SR leukemia 43.9% | RPMI-8226 leukemia 90.8% | OVCAR-8 ovarian 46.3% | OVCAR-5 ovarian 114% | OVCAR-4 ovarian 63.9% | SK-OV-3 ovarian 78% | IGROV1 ovarian 96.7% | OVCAR-3 ovarian 65.6% | HS 578T breast 88.4% | NCI/ADR-RES ovarian 89.1%

Nc1cc(-c2nc3sccn3c2-c2ccnc(NCCCNS(=O)(=O)c3ccc(F)cc3)n2)ccc1F
inactive: SK-MEL-2 melanoma 60.4% | EKVX NSCLC 58.3% | SN12C renal 48.9% | UO-31 renal 30.7% | ACHN renal 32.5% | CAKI-1 renal 29.7% | A498 renal 54.3% | CCRF-CEM leukemia 21.2% | MOLT-4 leukemia 34% | RPMI-8226 leukemia 23% | OVCAR-8 ovarian 46.5% | OVCAR-5 ovarian 61% | OVCAR-4 ovarian 55.2% | SK-OV-3 ovarian 73.6% | IGROV1 ovarian 39.9% | OVCAR-3 ovarian 79.4% | HS 578T breast 77.4% | NCI/ADR-RES ovarian 47.7%

CC(=O)Nc1ccc2c(c1)c(NC(C)=O)nn2C(=O)Nc1ccc(Cc2ccccc2)cc1
inactive: SK-MEL-2 melanoma 12.9% | EKVX NSCLC 71.3% | SN12C renal 82.9% | UO-31 renal 68.2% | TK-10 renal 85% | CAKI-1 renal 49.2% | A498 renal 90.6% | MOLT-4 leukemia 93.6% | SR leukemia 98.7% | RPMI-8226 leukemia 88.8% | OVCAR-8 ovarian 71.8% | OVCAR-5 ovarian 67.1% | OVCAR-4 ovarian 89.4% | SK-OV-3 ovarian 67.3% | IGROV1 ovarian 83.2% | OVCAR-3 ovarian 84.4% | HS 578T breast 56.9% | NCI/ADR-RES ovarian 89.4%

CCCCCCCCCCCCCCCCCCNC(=O)[C@H]1CSC(c2ccc(F)c(OC)c2)N1 (some centres undefined)
inactive: UO-31 renal 45.5% | ACHN renal 30.3% | SK-OV-3 ovarian 10.5%
active: SK-MEL-2 melanoma -94.1% | EKVX NSCLC -57.5% | SN12C renal -79.2% | CAKI-1 renal -76.8% | A498 renal 6.25% | CCRF-CEM leukemia -36.8% | MOLT-4 leukemia -14.9% | SR leukemia -42.1% | RPMI-8226 leukemia -49.3% | OVCAR-8 ovarian -28.2% | OVCAR-5 ovarian -87.9% | OVCAR-4 ovarian -3.83% | OVCAR-3 ovarian -85.6% | HS 578T breast -30.7% | NCI/ADR-RES ovarian -42.6%

O=c1[nH]c(-c2ccccn2)nc2sc3c(c12)CCCCC3
inactive: SK-MEL-2 melanoma 74.4% | EKVX NSCLC 32.8% | SN12C renal 51.2% | TK-10 renal 49.5% | ACHN renal 36.2% | CAKI-1 renal 38.5% | A498 renal 59.4% | MOLT-4 leukemia 32.1% | SR leukemia 27.3% | RPMI-8226 leukemia 40.2% | OVCAR-8 ovarian 36.1% | OVCAR-5 ovarian 72.1% | OVCAR-4 ovarian 23.6% | SK-OV-3 ovarian 53% | IGROV1 ovarian 45.1% | OVCAR-3 ovarian 40.3% | HS 578T breast 81.7% | NCI/ADR-RES ovarian 15.1%

CC/C(Cc1ccccc1)=C(/c1ccc(O)cc1)c1ccc(OCCN2CCCC2)cc1
inactive: TK-10 renal 13.1% | A498 renal 54.9% | OVCAR-5 ovarian 19.8% | SK-OV-3 ovarian 63% | IGROV1 ovarian 13.9%
active: SK-MEL-2 melanoma -52.3% | EKVX NSCLC -21.4% | SN12C renal -11.6% | ACHN renal -68.5% | CAKI-1 renal -72.4% | CCRF-CEM leukemia -33.3% | MOLT-4 leukemia -22.7% | SR leukemia -40.2% | RPMI-8226 leukemia -44.1% | OVCAR-8 ovarian -6.37% | OVCAR-4 ovarian -6.26% | OVCAR-3 ovarian -79.6% | HS 578T breast -28% | NCI/ADR-RES ovarian -8.18%

CNC(=O)c1cc(Oc2ccc3nc(NC(=O)Nc4ccc(CN5CCOCC5)c(C(F)(F)F)c4)sc3c2)ccn1
inactive: SK-MEL-2 melanoma 32.9% | EKVX NSCLC 25.4% | SN12C renal 27.8% | UO-31 renal 26.6% | ACHN renal 16.2% | CAKI-1 renal 19.4% | OVCAR-8 ovarian 18% | OVCAR-5 ovarian 38.6% | OVCAR-4 ovarian 20% | SK-OV-3 ovarian 79.1% | IGROV1 ovarian 40% | HS 578T breast 47.3%
active: A498 renal 9.05% | MOLT-4 leukemia 3.75% | SR leukemia -0.0928% | RPMI-8226 leukemia 5.34% | OVCAR-3 ovarian 6.85% | NCI/ADR-RES ovarian 4.65%

CC1CN(C(C)C)C(=S)N(c2ccccc2)C1=O (centres undefined)
inactive: SK-MEL-2 melanoma 98.5% | EKVX NSCLC 88.6% | SN12C renal 101% | UO-31 renal 84.6% | CAKI-1 renal 68.9% | A498 renal 101% | CCRF-CEM leukemia 90.6% | MOLT-4 leukemia 90% | SR leukemia 108% | RPMI-8226 leukemia 120% | OVCAR-8 ovarian 97.6% | OVCAR-5 ovarian 90.7% | OVCAR-4 ovarian 112% | SK-OV-3 ovarian 106% | IGROV1 ovarian 81.5% | OVCAR-3 ovarian 99.4% | HS 578T breast 98% | NCI/ADR-RES ovarian 92.7%

COc1ccc(CN2C(=O)/C(=C\c3cc(OC)c(OC)c(OC)c3)c3cc(OC)ccc32)cc1
active: SK-MEL-2 melanoma -13.4% | ACHN renal -60.5% | CAKI-1 renal -2.31% | MOLT-4 leukemia -24.7% | SR leukemia -31.1% | RPMI-8226 leukemia -35.9% | OVCAR-8 ovarian -43.2% | SK-OV-3 ovarian 7.88% | IGROV1 ovarian -9.32% | OVCAR-3 ovarian -10.8% | HS 578T breast 9.55% | NCI/ADR-RES ovarian 6.96%
inactive: EKVX NSCLC 13.5% | SN12C renal 18% | TK-10 renal 11.2% | A498 renal 38.6% | OVCAR-5 ovarian 15% | OVCAR-4 ovarian 27.2%

CCC(c1ccc(O)cc1)C(CC)c1ccc(O)c(F)c1 (centres undefined)
inactive: SK-MEL-2 melanoma 75.1% | EKVX NSCLC 84.2% | SN12C renal 88.2% | TK-10 renal 96.6% | ACHN renal 90.5% | CAKI-1 renal 89.2% | A498 renal 107% | MOLT-4 leukemia 54.9% | RPMI-8226 leukemia 63.7% | OVCAR-8 ovarian 98.4% | OVCAR-5 ovarian 93.5% | OVCAR-4 ovarian 75.3% | SK-OV-3 ovarian 99% | IGROV1 ovarian 83% | OVCAR-3 ovarian 85.3% | HS 578T breast 73.9% | NCI/ADR-RES ovarian 81.8%

COc1ccc(-c2cc(-c3cccnc3)nc3sc4c(=O)n(-c5ccc(C)cc5)nnc4c23)cc1OC
inactive: SK-MEL-2 melanoma 107% | EKVX NSCLC 103% | SN12C renal 94.6% | UO-31 renal 81.1% | ACHN renal 93.7% | CAKI-1 renal 83.1% | A498 renal 88.8% | CCRF-CEM leukemia 104% | RPMI-8226 leukemia 99.7% | OVCAR-8 ovarian 105% | OVCAR-5 ovarian 90% | OVCAR-4 ovarian 109% | SK-OV-3 ovarian 95% | IGROV1 ovarian 99.6% | OVCAR-3 ovarian 107% | HS 578T breast 93.9% | NCI/ADR-RES ovarian 102%

C=CCSc1nnc(-c2ccc(C(C)(C)C)cc2)n1-c1cccc(C(F)(F)F)c1
inactive: SK-MEL-2 melanoma 46.7% | EKVX NSCLC 22.2% | SN12C renal 29.4% | TK-10 renal 51.1% | ACHN renal 36.3% | CAKI-1 renal 32.3% | A498 renal 84.7% | CCRF-CEM leukemia 24.2% | MOLT-4 leukemia 21.8% | RPMI-8226 leukemia 17.4% | OVCAR-8 ovarian 32.1% | OVCAR-5 ovarian 77.3% | OVCAR-4 ovarian 44.4% | SK-OV-3 ovarian 61.5% | IGROV1 ovarian 54.5% | OVCAR-3 ovarian 40.9% | HS 578T breast 45.5% | NCI/ADR-RES ovarian 22.9%

CCN(CC)CC(C)(C)C(=O)/C=C/c1ccccc1
active: CCRF-CEM leukemia 9.36%
inactive: SK-MEL-2 melanoma 99.9% | EKVX NSCLC 26.7% | SN12C renal 41.1% | TK-10 renal 91.5% | ACHN renal 43.1% | CAKI-1 renal 49.7% | A498 renal 68.4% | MOLT-4 leukemia 19.1% | RPMI-8226 leukemia 39.4% | OVCAR-8 ovarian 76.6% | OVCAR-5 ovarian 52.4% | OVCAR-4 ovarian 63.3% | SK-OV-3 ovarian 74.8% | IGROV1 ovarian 74.1% | OVCAR-3 ovarian 37.7% | HS 578T breast 75.5% | NCI/ADR-RES ovarian 46.8%
